This note sets out measurements from PubChem BioAssay AID588405 (Sanford-Burnham Center for Chemical Genomics, 2011).

The structures appear in SMILES notation. The whole screen tested about 360,000 compounds, of which about 6,200 (1.7%) were called active.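 The calls were made as follows: active = inhibition of at least 50% at 20 µM; inactive = the rest.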 This excerpt belongs to a sample that is enriched for actives.

This experiment can be described thus: Peg3 promoter-driven luciferase inhibitors, primary screen, cell-based, HeLa, luciferase luminescence (AID 588405). As to conditions: HeLa PEG-Prom luciferase reporter, overnight, at 20 µM, hits give high values. In general terms: In a reporter assay the amount or activity of a reporter protein is the signal.
By inhibition is commonly meant the change of the read-out against control, counted positive when it falls. Regarding `O=C(O)C#Cc1cccc2ccccc12`, the inhibition is 12.5% (inactive).

For `COc1ccc(-c2cc(NC=O)c3ncc(-c4cc(OC)c(OC)c(OC)c4)n3c2)c(OC)c1`, the inhibition is 1.14% (inactive). For `Clc1cccc(-c2nc(NCC3CCCO3)c3ccccc3n2)c1` (stereo not drawn), the inhibition is 17.2% (inactive). Turning to `CC(C)CN(C(=O)COC(=O)c1ccc(Cl)c(N)c1)c1c(N)n(Cc2ccccc2)c(=O)[nH]c1=O`, the inhibition was -4.65% (inactive).

As for `COc1ccc(CNC(=O)C[C@H]2C[C@H](C(=O)N3CCOCC3)[C@@]3(CCC4CCCC4)c4[nH]c5ccc(Cl)cc5c4CCN3C2=O)cc1OC`, the inhibition is 56.1% (active). In the case of `O=C1Oc2ccccc2C(=O)/C1=C/c1ccccc1O`, the inhibition is 69.8% (active).

Turning to `CCOC(=O)N1CCN(C(=O)Cn2cnc3ccccc3c2=O)CC1`, the inhibition was -3.74% (inactive). Next, `COc1ccc(C(=O)/C=C/c2ccc(-c3ccccc3)cc2)cc1CSCC(=O)O`: 98.8% (active). As for `CCOC(=O)C(=Cc1ccccc1OC)C(=O)OCC`, the figure is 33.3% (inactive); as for `O=C(NCC(=O)N1CCN(c2ccccc2F)CC1)c1cccs1`, -57% (inactive); as for `O=C(Nc1ccc(C(=O)N2CCOCC2)cc1)Nc1cccc(C(F)(F)F)c1`, 2.67% (inactive). `CS(=O)(=O)/C(C#N)=C/c1cccn1S(=O)(=O)c1ccc([N+](=O)[O-])cc1`: the inhibition is -17.4% (inactive). Turning to `CC(=O)c1ccc(Nc2nc(C(N)c3ccccc3)cs2)cc1` (stereo not drawn), the inhibition is -58.5% (inactive). As for `O=[N+]([O-])c1cc(S(=O)(=O)Nc2cccc(Cl)c2)ccc1N=Nc1c(O)[nH]c2ccccc12`, the figure is 65.1% (active); as for `COc1ccccc1C(=O)NN1C(=O)C2C3C=CC(O3)C2C1=O` (stereo not drawn), 17.5% (inactive); as for `COc1ccc(-c2csc3ncnc(N4CCN(S(=O)(=O)c5ccccc5C#N)CC4)c23)cc1`, 33.6% (inactive). As for `CCCOc1ccc(Cl)cc1Nc1nc(NCCO)nc(N2CCCC2)n1`, the figure is 9.9% (inactive); as for `CC(=O)c1ccc(Nc2nc(C(N)c3ccccc3Cl)cs2)cc1` (stereo not drawn), -22.8% (inactive). As for `Oc1ccc2ccccc2c1N=Nc1nccs1`, the figure is 97.5% (active); as for `O=C(Nc1cccc(F)c1)NC1CCCCCCC1`, -273% (inactive).

For `Cc1ccc(C)c(OCCC(=O)Nc2cccc(S(=O)(=O)N3CCCC3)c2)c1`, the inhibition was 21.3% (inactive). Next, `CC1(C(=O)NS(=O)(=O)c2ccc(Cl)cc2)CCN1C(=O)CC1CCCC1` (stereo not drawn): 8.85% (inactive); `O=C(Cc1ncc(C(F)(F)F)cc1Cl)Nc1cccc(Br)c1`: 3.22% (inactive). As for `O=C(CCS(=O)(=O)c1ccccc1)Nc1nc2c(s1)CCCC2`, the figure is -47.1% (inactive). As for `Cc1nc(C(F)(F)F)ccc1C(=O)N1CCC1(C)C(=O)NS(=O)(=O)c1ccccc1` (stereo not drawn), the figure is 11.6% (inactive); as for `O=C(Nc1cccc(C(F)(F)F)c1)c1ccc(N2CCNCC2)c([N+](=O)[O-])c1`, 22.1% (inactive); as for `Cn1c2ccccc2c(=O)c2c(=O)n(Cc3ccco3)c(COc3ccccc3)nc21`, 50.5% (active). For the compound `N#Cc1cccc(CN2CCC(=O)N([C@H](CO)c3ccccc3)CC2)c1`, the inhibition is -12.2% (inactive). Next, `CC(C)(C)S(=O)N1Cc2cc(C(=O)NCCCN3CCOCC3)nc(-c3cccc(-c4cc5ccccc5o4)c3)c2[C@H]1CCO` (stereo partly drawn): -6.92% (inactive). Consider `COc1ccc(OCC(O)CN(C)C(=O)C(C)Oc2ccccc2)cc1` (stereo not drawn), for which the inhibition is 9.53% (inactive). Next, `COc1ccc(S(=O)(=O)N2CCCCC2c2cc(C(=O)NCc3ccc(F)cc3)no2)cc1` (stereo not drawn): 15.3% (inactive); `COc1ccc(S(=O)(=O)N2C[C@H]3CON(C)[C@H]3C[C@H]2c2cccc(Br)c2)cc1`: 6.82% (inactive). As for `Cc1cccn2c(=O)c3cc(C(=O)NC4CCCCC4)sc3nc12`, the figure is -45% (inactive); as for `CN(C)CCCn1c(=O)n(Cc2ccccc2)c(=O)c2c3c(sc21)CCCCC3`, 89.8% (active). Regarding `CC(C)Cc1nnc(NC(=O)CCC(=O)Nc2ccc3cn[nH]c3c2)s1`, the inhibition is 19.8% (inactive).

Regarding `Cc1ccc(-n2c(SCC(=O)N/N=C/C=C/c3ccccc3[N+](=O)[O-])nc3ccccc3c2=O)cc1`, the inhibition is 6.9% (inactive). As for `Clc1cccc(Cc2c(-c3cccc(Cl)c3)nc3ccc(Cl)cn23)c1`, the figure is -112% (inactive). As for `C#CCOc1ccc(/C=C2/C(=O)ON=C2C)cc1OCC`, the figure is 27.9% (inactive). Next, `COc1ccc2sc(-c3ccc(S(C)(=O)=O)cc3)c(C#Cc3cncn3C)c2c1`: 54.5% (active); `O=C(Nc1ccc(F)cc1)c1ccc(S(=O)(=O)NCc2cccnc2)cc1`: -20.7% (inactive); `COC(=O)CNC(c1ccccc1Cl)c1cc(Br)ccc1NC(=O)CCN1CCOCC1` (stereo not drawn): 20.5% (inactive). As for `NC(c1csc(NC(=O)Nc2cccc(C(F)(F)F)c2)n1)C1CCCCC1` (stereo not drawn), the inhibition is 111% (active).

In the case of `CCC(C)Cn1c(O)cc2nn(-c3nc4ccccc4s3)c(=O)c-2c1C` (stereo not drawn), the inhibition was 96.7% (active). Next, `OC(c1ccc(Cl)c(F)c1)c1ncc(-c2ccccc2Cl)[nH]1` (stereo not drawn): 17.5% (inactive); `O=C(COC(=O)c1ccncc1)c1ccccc1`: 3.29% (inactive); `COc1ccc(-c2nnc3n2CCCCC3)cc1`: 11.4% (inactive). Next, `Cc1c(NC(=O)CSc2cccc3cccnc23)c(=O)n(-c2ccccc2)n1C`: 23.3% (inactive); `COC(=O)c1ccc(OCC(=O)NC(C)(C)C)cc1`: -42.5% (inactive). As for `COc1ccc(CCCNC(=O)C2Cc3c(-c4cccc(C(N)=O)c4)ccnc3O2)cc1` (stereo not drawn), the figure is 14.7% (inactive); as for `NC(N)=Nc1nc(-c2ccccc2)c2cc(Cl)ccc2n1`, 108% (active); as for `O=S1(=O)CC(N2CCN(CCO)CC2)CN1C1CCCC1` (stereo not drawn), -8.51% (inactive).

As to `CCNC(=O)C1(C)CCCN(Cc2noc(-c3ccccc3OC)n2)C1` (stereo not drawn), the inhibition was 2.68% (inactive).

Turning to `CC1CCCN(C(=O)CN2C(=O)c3ccccc3S2(=O)=O)C1` (stereo not drawn), the inhibition is -95% (inactive). Next, `O=C(NCc1ccc(F)cc1)c1cc(C2CCCCN2C(=O)c2cccs2)on1` (stereo not drawn): 12.7% (inactive); `CCCC(=O)N1CCC1(C)C(=O)Nc1ccc(-n2cncn2)cc1` (stereo not drawn): 5.62% (inactive). Next, `COc1cccc(-c2cc3nc(NCc4ccccc4OC)n(C)c(=O)c3s2)c1`: -50% (inactive); `Cc1ccccc1C(CC(=O)c1cccs1)C(C#N)C#N` (stereo not drawn): 98.4% (active); `COc1ccc(S(=O)(=O)N(C)C[C@H]2Oc3c(NC(=O)Nc4ccc5c(c4)OCO5)cccc3C(=O)N([C@H](C)CO)C[C@@H]2C)cc1`: -2.6% (inactive). As for `CN1CCN(C(=O)c2ccc(-c3cc4nc(NCc5cccnc5)n(C)c(=O)c4s3)cc2)CC1`, the figure is -4.53% (inactive); as for `CN(C)C(=S)Nc1ccc(Br)cc1Cl`, 4.24% (inactive); as for `O=S(=O)(c1cccs1)N1CCN(Cc2ccccc2)CC1`, 0.76% (inactive).

`CCc1nc2ccc(C(=O)N3CCC(O)(Cc4ccccc4)CC3)cn2c1N(C)C(=O)Cc1ccccc1`: the inhibition is 4.95% (inactive). As for `O=C(NCC1CCN(Cc2ccccc2Cl)CC1)Nc1cccc(Cl)c1`, the figure is 27.8% (inactive); as for `Cc1cccc2nc(CSc3nc4[nH]ncc4c(=O)n3-c3cccc(Cl)c3)cc(=O)n12`, 38.6% (inactive). Next, `CCOC(=O)C1(C)CCCN(C(=O)c2ccc(N(C)C)cc2)C1` (stereo not drawn): 0.13% (inactive). As for `Cc1ccc(CS(=O)(=O)c2ncc(Cl)c(C(=O)Nc3nnc(C)s3)n2)cc1`, the figure is 98.9% (active). Take `O=C(N/N=C\c1cccnc1)c1cc(-c2ccccc2)nc2c(Cl)cccc12`: the inhibition is 32.6% (inactive). As for `COc1ccc(-c2nnc(SC(C)C(=O)NC3CC3)o2)cc1` (stereo not drawn), the figure is -27.6% (inactive); as for `CN(C)c1cccc(NC(=O)c2ccc(-c3ccc(F)c(F)c3)c3ccoc23)c1`, -43.1% (inactive); as for `COc1c(C)cc(C(O)c2ncc(-c3cccc(C(F)(F)F)c3)[nH]2)cc1C` (stereo not drawn), 36.8% (inactive). `Cc1cccc(C)c1NC(=O)CN1CCN(c2ccc(F)cc2)CC1`: the inhibition was 5.77% (inactive). As for `CCOC1=C2[C@H]([C@H]3C(=O)N(c4ccccc4)C(=O)[C@H]3C1)[C@@H](c1ccccc1)N(S(=O)(=O)c1ccc(C)cc1)[C@H]2c1ccccc1`, the figure is 16.4% (inactive); as for `CN1CCN(CCCCOc2ccccc2-c2ccccc2)CC1`, 7.99% (inactive). As for `COc1ccc(C2CC(c3ccccc3)=NN2C(=O)c2ccc(Cl)c([N+](=O)[O-])c2)cc1` (stereo not drawn), the figure is 72.4% (active); as for `CCOc1ccc2[nH]c(=S)sc2c1`, -57% (inactive). As for `CCCc1ccc(C(O)c2ncc(-c3cccc(OC)c3)[nH]2)cc1` (stereo not drawn), the figure is -5.53% (inactive); as for `O=C(Cc1ccc(NC(=O)C2CCCN(C(=O)CCc3ccccc3)C2)cc1)Nc1ccc(C(=O)N2CCOCC2)cc1` (stereo not drawn), -12.9% (inactive).

With `CN1CCC(OC(=O)COc2ccc(Cl)cc2Cl)CC1`, the inhibition is 3.36% (inactive).
